Values without a mark were called inactive.
The molecules below were run on Vero E6 infected with SARS-CoV-2 (assay: inhibition of SARS-CoV-2 cytopathic effect; higher = more antiviral protection, active = above 15). Conditions: 8.33 nM; 48 h.
With `CCC(=O)OCC(=O)[C@@]1(OC(=O)CC)[C@@H](C)C[C@H]2[C@@H]3CCC4=CC(=O)C=C[C@]4(C)[C@@]3(Cl)[C@@H](O)C[C@@]21C` [beclomethasone-dipropionate] the “inhibition of SARS-CoV-2 cytopathic effect” value (“inhibition” below) was -9.23%.
For `C/N=C(/NC#N)NCCSCc1csc(NC(=N)N)n1` [tiotidine], the “inhibition” value was -1.47%.
With `CCCNC(=O)N1N=C(c2ccc(N)cc2)c2cc3c(cc2C1C)OCO3` (centres undefined) the “inhibition” value was -0.41%.
With `Cc1ncc([N+](=O)[O-])n1CC(C)O` (centres undefined) [secnidazole] the “inhibition” value was -8.4%.
With `CC(=O)Nc1nnc(S(N)(=O)=O)s1` [acetazolamide] the “inhibition” value was -1.99%.
With `CC1(C)C(=O)N(c2ccc(C#N)c(C(F)(F)F)c2)C(=O)N1CCCCO` the “inhibition” value was 0.32%.
`CC1(C)[C@@H](O)CC[C@]2(C)[C@H]3C(=O)C=C4[C@@H]5C[C@@](C)(C(=O)O)CC[C@]5(C)CC[C@@]4(C)[C@]3(C)CC[C@@H]12` [enoxolone] was tested, and the “inhibition” value was -3.58%.
`C[N+]1(CCCCC[N+]2(C)CCCC2)CCCC1` [pentolinium] was tested, and the “inhibition” value was 4.75%.
With `Cc1[nH]c2ccc(Cl)cc2c1C1=CCNCC1` the “inhibition” value was 2.01%.
`Cc1cc(C)c(CNC(=O)c2cc(-c3ccc(N4CCN(C)CC4)nc3)cc3c2c(C)cn3C(C)C)c(=O)[nH]1` was tested, and the “inhibition” value was -2.54%.
With `O=C(N[C@H]1CN2CCC1CC2)c1ccc2c(c1)OCCO2` the “inhibition” value was -1.4%.
`CCOC(=O)c1ccc(OC(=O)CCCCCNC(=N)N)cc1` [gabexate] was tested, and the “inhibition” value was -1.96%.

Same assay, conditions: 100 nM; 48 h
With `O=C(O)c1cccnc1C(=O)O` [quinolinic-acid] the “inhibition” value was 0.73%.
In the case of `CN1C[C@H](CNC(=O)OCc2ccccc2)C[C@@H]2c3cccc4c3c(cn4C)C[C@H]21` [metergoline], the “inhibition” value is reported as -4.21%.
`O=C(Cc1ccc(-c2ccccc2)cc1)Nc1ccccn1` [difenpiramide] was tested, and the “inhibition” value was -1.56%.
For `CC(C)C(=O)SCCCCC[C@H](NC(=O)OC(C)(C)C)C(=O)NC12CC3CC(CC(C3)C1)C2`, the “inhibition” value was -0.22%.
In the case of `CC(C)N1Cc2cc(S(C)(=O)=O)ccc2N(CCN2CC=C(c3c[nH]c4cc(F)ccc34)CC2)S1(=O)=O`, the “inhibition” value is reported as 2.58%.
`NC[C@@H](O)CC(=O)O` [aminohydroxybutyric-acid] was tested, and the “inhibition” value was -2.52%.
With `O=C(/C=C/c1cccc(S(=O)(=O)Nc2ccccc2)c1)NO` [belinostat] the “inhibition” value was -1.26%.
In the case of `NC(=O)c1cccc(N)c1` [3-amino-benzamide], the “inhibition” value is reported as -0.7%.
`c1ccc(CCCN2CCN(CCOC(c3ccccc3)c3ccccc3)CC2)cc1` was tested, and the “inhibition” value was -0.18%.
`O=C(OC(C(F)(F)F)C(F)(F)F)N1CCN(Cc2cccc(Oc3ccccc3)c2)CC1` was tested, and the “inhibition” value was 3.33%.
`CN(Cc1ccc(C(C)(C)C)cc1)Cc1cccc2ccccc12` [butenafine] was tested, and the “inhibition” value was 0.84%.
`CC(=O)c1ccc2c(c1)[C@H](NC(=O)c1ccc(F)c(Cl)c1)[C@H](O)C(C)(C)O2` [tonabersat] was tested, and the “inhibition” value was -0.8%.
For `C[C@@]1(c2cc(-c3cncnc3)c(F)cc2F)CCSC(N)=N1`, the “inhibition” value was -0.51%.
In the case of `c1ccc2[nH]c(-c3cscn3)nc2c1` [tiabendazole], the “inhibition” value is reported as -0.24%.
`CC1(C)C(=O)NC2=C1C(=O)C(=O)c1ccccc12` was tested, and the “inhibition” value was -0.78%.
In the case of `COC[C@H](NC(=O)c1cnc(C)s1)C(=O)N[C@@H](COC)C(=O)N[C@@H](Cc1ccccc1)C(=O)[C@@]1(C)CO1` [oprozomib], the “inhibition” value is reported as 38.6% (active).
`CN(C)C(=O)[C@H](O)[C@H](Cc1ccccc1)NC(=O)c1cc2cc(Cl)ccc2[nH]1` was tested, and the “inhibition” value was -0.45%.
For `CO[C@@H]1[C@H](N(C)C(=O)c2ccccc2)C[C@H]2O[C@]1(C)n1c3ccccc3c3c4c(c5c6ccccc6n2c5c31)C(=O)NC4` [midostaurin], the “inhibition” value was -8.88%.
For `NS(=O)(=O)c1cccc2c1c([N+](=O)[O-])cc1nc(O)c(O)nc12`, the “inhibition” value was 2.47%.
In the case of `CCOC(=O)c1ccc(C#Cc2ccc3c(c2)C(C)(C)CCS3)nc1` [tazarotene], the “inhibition” value is reported as 1.7%.
`Cc1c(Cl)c(C)[n+]([O-])c(Cl)c1-c1noc(-c2cc(O)c(O)c([N+](=O)[O-])c2)n1` [opicapone] was tested, and the “inhibition” value was 0.21%.
For `CC(=O)OCC(=O)[C@@]1(O)CC[C@H]2[C@@H]3CCC4=CC(=O)CC[C@]4(C)[C@@]3(F)[C@@H](O)C[C@@]21C`, the “inhibition” value was 0.97%.

— the supplement of paper PMC13380429
